From PubChem BioAssay (Tox21)
Records with an inconclusive call do not appear. Active and inactive are the calls of the source. Unless noted, the call rests on the fitted dose curve.

Experiments:
[1] = Nuclear factor erythroid 2-related factor 2/antioxidant responsive element (Nrf2/ARE) small molecule agonists: qHTS cell viability counter screen in human keratinocytes (AID 1919968; active means well fitted curve in the direction sought with a large enough effect in the repeat runs; an effect the other way counts as inactive or inconclusive; further: nearly all actives have a fitted effect of over 55% in size)
Method in brief: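 After a 5 h attachment period, ARE-reporter keratinocytes were dosed with compounds in DMSO and then cultured 23 h at 37 C. Cell viability came from CellTiter-Fluor signal read after a further 1 h.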

[2] = Nuclear factor erythroid 2-related factor 2/antioxidant responsive element (Nrf2/ARE) small molecule agonists: luciferase reporter gene qHTS assay in human keratinocytes (AID 1919969); further: nearly all actives have a fitted effect of over 35% in size
[3] = biological target: Gonadotropin-releasing hormone receptor (Homo sapiens) (UniProt P30968); assay: Human gonadotropin-releasing hormone receptor (GnRHR) small molecule agonists, calcium flux assay in GnRHR-HEK293 cells (AID 1920063); further: nearly all actives have a fitted effect of over 35% in size
Chain of Gonadotropin-releasing hormone receptor (Homo sapiens) (P30968 whole entry, looked up): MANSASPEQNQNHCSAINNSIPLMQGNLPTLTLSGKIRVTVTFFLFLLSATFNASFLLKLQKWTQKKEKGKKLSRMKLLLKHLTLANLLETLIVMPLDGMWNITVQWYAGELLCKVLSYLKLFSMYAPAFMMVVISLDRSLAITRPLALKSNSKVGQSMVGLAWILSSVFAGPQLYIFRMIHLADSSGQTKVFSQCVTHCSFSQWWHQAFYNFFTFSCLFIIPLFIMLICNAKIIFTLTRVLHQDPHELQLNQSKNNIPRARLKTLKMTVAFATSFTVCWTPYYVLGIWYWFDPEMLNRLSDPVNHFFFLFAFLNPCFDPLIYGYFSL
Method in brief: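 We seeded human GnRHR-expressing HEK293 cells for 18 hours, loaded them with calcium dye for an hour at 37 C, added test compounds, and recorded fluorescence intensity kinetically for three minutes.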

[4] = biological target: KiSS-1 receptor (Homo sapiens) (UniProt Q969F8); assay: Human kisspeptin (KISS1R) small molecule agonists, calcium flux assay in KISS1R-HEK293 cells (AID 1920064; active means well fitted curve in the direction sought with a large enough effect in the repeat runs; an effect the other way counts as inactive or inconclusive)
Chain of KiSS-1 receptor (Homo sapiens) (Q969F8 whole entry, looked up): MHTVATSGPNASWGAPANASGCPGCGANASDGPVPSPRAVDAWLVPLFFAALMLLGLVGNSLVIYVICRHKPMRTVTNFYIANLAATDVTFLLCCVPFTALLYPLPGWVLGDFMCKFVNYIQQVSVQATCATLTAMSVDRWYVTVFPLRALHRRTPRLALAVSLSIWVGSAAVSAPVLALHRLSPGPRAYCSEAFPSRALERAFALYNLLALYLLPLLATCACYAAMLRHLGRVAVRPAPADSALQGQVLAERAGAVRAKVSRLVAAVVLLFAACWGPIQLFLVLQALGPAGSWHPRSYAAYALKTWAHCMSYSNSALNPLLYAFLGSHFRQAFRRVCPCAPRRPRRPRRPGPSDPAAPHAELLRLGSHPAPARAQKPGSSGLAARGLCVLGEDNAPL
Method in brief: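 Kinetic calcium assay, 1 s sampling over 3 min at Ex/Em 480/540, in HEK293 cells engineered with human KISS1R; compounds delivered in DMSO after 1 h dye loading.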

[5] = G protein-coupled receptor (GPCR) small molecule agonists, calcium flux assay: HEK293 wild type cell line counter screen (AID 1920065)
Method in brief: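 Calcium-sensitive dye, loaded 1 h at 37 C into cells cultured 18 h, reports compound-evoked calcium release as fluorescence (Ex/Em 480/540), measured over 3 min. Agonist mode; 15-point titrations, triplicate.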

[6] = p53 small molecule agonists, cell-based qHTS assay with human liver microsomes (AID 1963577);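 further: p53 response element beta-lactamase reporter cells with liver microsomes plus NADPH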
Method in brief: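 With metabolic activation: human liver microsomes (0.5 mg/mL final) plus NADPH (0.5 mg/mL final) added alongside compounds to p53RE-bla cells; 16 h 37 C exposure; beta-lactamase read by LiveBLAzer fluorescence.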

[7] = p53 small molecule agonists, cell-based qHTS assay with rat liver microsomes (AID 1963578)
Method in brief: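 Metabolic activation by rat liver microsomes and NADPH, each 0.5 mg/mL final, added right after compounds to p53RE-bla reporter cells (4,000/well, plated 5 h earlier). 16 h at 37 C, then LiveBLAzer substrate for 2 h at room temperature in the dark; fluorescence read-out.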

[8] = p53 small molecule agonists, cell-based qHTS assay with human liver microsomes: qHTS cell viability counter screen (AID 1963579); further: nearly all actives have a fitted effect of over 45% in size
Method in brief: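 Metabolic activation used human liver microsomes and NADPH, both 0.5 mg/mL final, over 16 hours at 37 C on p53RE-bla cells (4,000/well). Cytotoxicity measured by CellTiter-Glo luminescence, 30 min at room temperature.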

[9] = p53 small molecule agonists, cell-based qHTS assay with rat liver microsomes: qHTS cell viability counter screen (AID 1963580); further: nearly all actives have a fitted effect of over 45% in size
Method in brief: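 Intracellular ATP, by CellTiter-Glo luminescence, defines viability. HCT-116 p53RE-bla cells, 4,000 per well, were compound-treated in the presence of rat liver microsomes and NADPH for 16 h at 37 C.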

[10] = p53 small molecule agonists, cell-based qHTS assay: qHTS cell viability counter screen (AID 1963581); further: nearly all actives have a fitted effect of over 45% in size
Method in brief: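 Following 5 h attachment, HCT-116 p53RE-bla cells took up compound for 16 h at 37 C; the reporter was read with B/G FRET substrate (2 h RT), and viability then via CellTiter-Glo ATP luminescence.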

[11] = p53 small molecule agonists, cell-based qHTS assay (AID 1963582; active means well fitted activation curve with a large enough effect in the signal ratio in the repeat runs, not every such curve was filed as active; the % refers to the signal ratio)
Method in brief: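 In this cell-based concentration-response screen, a p53 response element drives beta-lactamase; cells received DMSO-borne compounds after 5 h culture and were incubated a further 16 h before FRET substrate development.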

[12] = biological target: 5-hydroxytryptamine receptor 2A (Homo sapiens) (UniProt P28223); assay: 5-hydroxytryptamine receptor 2A (HTR2A) small molecule antagonists, cell-based qHTS assay (AID 1963586); further: nearly all actives have a fitted effect of over 45% in size
Chain of 5-hydroxytryptamine receptor 2A (Homo sapiens) (P28223 whole entry, looked up): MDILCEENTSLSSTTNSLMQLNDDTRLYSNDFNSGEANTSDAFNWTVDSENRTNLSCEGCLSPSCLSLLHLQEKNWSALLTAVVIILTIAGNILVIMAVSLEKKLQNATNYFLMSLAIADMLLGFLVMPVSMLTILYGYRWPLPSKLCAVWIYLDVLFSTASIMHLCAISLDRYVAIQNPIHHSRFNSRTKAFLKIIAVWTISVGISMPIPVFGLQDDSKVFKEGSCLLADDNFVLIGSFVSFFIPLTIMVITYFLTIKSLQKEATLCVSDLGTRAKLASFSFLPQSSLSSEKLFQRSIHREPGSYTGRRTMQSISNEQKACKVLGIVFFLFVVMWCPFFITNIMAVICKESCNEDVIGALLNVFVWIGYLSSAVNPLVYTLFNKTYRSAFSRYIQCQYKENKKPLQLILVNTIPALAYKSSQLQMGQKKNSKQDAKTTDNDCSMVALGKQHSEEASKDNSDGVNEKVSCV
Method in brief: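 Antagonist-mode intracellular calcium assay: DOI (4 nM) added after 5 min compound pre-incubation at room temperature to dye-loaded HTR2A-CHO cells. Fluorescence followed for 3 min, sampled every second.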

[13] = biological target: 5-hydroxytryptamine receptor 2A (Homo sapiens) (UniProt P28223); assay: 5-hydroxytryptamine receptor 2A (HTR2A) small molecule agonists, cell-based qHTS assay (AID 1963587); further: nearly all actives have a fitted effect of over 30% in size
Method in brief: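 Kinetic calcium-flux fluorescence (2 min, 1 sec intervals) after compound addition in agonist mode. HTR2A-CHO cells were cultured 18 h, then dye-loaded 1 h at 37 C.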

[14] = biological target: Muscarinic acetylcholine receptor M1 (Homo sapiens) (UniProt P11229); assay: Cholinergic receptor muscarinic 1 (CHRM1) small molecule antagonists, cell-based qHTS assay (AID 1963588); further: nearly all actives have a fitted effect of over 40% in size
Chain of Muscarinic acetylcholine receptor M1 (Homo sapiens) (P11229 whole entry, looked up): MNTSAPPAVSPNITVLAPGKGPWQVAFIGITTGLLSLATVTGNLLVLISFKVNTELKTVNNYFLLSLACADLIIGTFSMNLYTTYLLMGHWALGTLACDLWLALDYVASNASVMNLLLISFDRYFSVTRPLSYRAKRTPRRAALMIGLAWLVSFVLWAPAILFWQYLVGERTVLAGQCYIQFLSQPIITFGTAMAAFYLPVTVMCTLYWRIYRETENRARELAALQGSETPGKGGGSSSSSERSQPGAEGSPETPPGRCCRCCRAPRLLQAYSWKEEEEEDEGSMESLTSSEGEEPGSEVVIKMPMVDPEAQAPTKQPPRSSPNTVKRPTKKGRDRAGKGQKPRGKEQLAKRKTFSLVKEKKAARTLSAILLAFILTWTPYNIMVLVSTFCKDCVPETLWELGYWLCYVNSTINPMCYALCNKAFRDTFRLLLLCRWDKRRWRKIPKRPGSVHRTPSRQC
Method in brief: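 CHRM1-CHO calcium-flux assay, antagonist mode. Cells were seeded 18 h, dye-loaded 1 h at 37 C and given compound for 5 min at RT, then acetylcholine was added at 50nM. FDSS fluorescence was read 3 min; 15 concentrations, three runs.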

[15] = biological target: Muscarinic acetylcholine receptor M1 (Homo sapiens) (UniProt P11229); assay: Cholinergic receptor muscarinic 1 (CHRM1) small molecule agonists, cell-based qHTS assay (AID 1963589); further: nearly all actives have a fitted effect of over 35% in size
Method in brief: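 Measures agonist-induced intracellular calcium rise. Stable human CHRM1 CHO line, 1 h dye load at 37 C, compounds from DMSO, kinetic fluorescence read.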

[16] = cAMP Responsive Elements (CRE) small molecule agonists, cell-based qHTS assay (AID 1963590)
Method in brief: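 A CRE-responsive beta-lactamase reporter in HEK 293T cells was used. Treatment ran 3 h at 37 C; detection used LiveBLAzer B/G FRET substrate for 2 h at room temperature.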

[17] = cAMP Responsive Elements (CRE) small molecule antagonists, cell-based qHTS assay (AID 1963591; active means well fitted inhibition curve with a large enough effect in the signal ratio in the repeat runs, not every such curve was filed as active; the % refers to the signal ratio)
Method in brief: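 HEK293T cells carrying a CRE-driven beta-lactamase reporter receive compound and NKH477 (0.25 uM final) for 3 h. Fluorescence from LiveBLAzer B/G FRET substrate is read after 2 h at room temperature.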

[18] = biological target: Beta-2 adrenergic receptor (Homo sapiens) (UniProt P07550); assay: Adrenergic beta2 receptor (ADRB2) small molecule antagonists, cell-based qHTS assay (AID 1963592); further: series mostly up to about 92 µM; nearly all actives have a fitted effect of over 50% in size
Chain of Beta-2 adrenergic receptor (Homo sapiens) (P07550 whole entry, looked up): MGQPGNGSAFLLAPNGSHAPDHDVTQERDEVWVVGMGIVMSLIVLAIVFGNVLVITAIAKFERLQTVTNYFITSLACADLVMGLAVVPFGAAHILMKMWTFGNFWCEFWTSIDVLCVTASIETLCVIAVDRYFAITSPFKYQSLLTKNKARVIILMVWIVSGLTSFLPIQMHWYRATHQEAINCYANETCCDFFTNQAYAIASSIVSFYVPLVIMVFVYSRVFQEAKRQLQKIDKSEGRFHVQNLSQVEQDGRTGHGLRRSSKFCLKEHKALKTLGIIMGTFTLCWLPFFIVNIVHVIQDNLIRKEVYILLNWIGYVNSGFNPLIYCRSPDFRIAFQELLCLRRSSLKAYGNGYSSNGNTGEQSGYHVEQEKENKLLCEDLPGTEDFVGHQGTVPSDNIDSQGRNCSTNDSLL
Method in brief: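 Cells (CHO, stable ADRB2 overexpression) incubated 18-20hr at 37C; compounds added from DMSO; agonist mix (1nM isoproterenol, 100uM IBMX, 25uM Ro-20-1724) added; 0.5hr RT; d2-cAMP and anti-cAMP-cryptate added; 1hr RT; 665/615 nm read.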

[19] = biological target: D(2) dopamine receptor (Homo sapiens) (UniProt P14416); assay: Dopamine D2 receptor (DRD2) small molecule agonists, cell-based qHTS assay (AID 1963594); further: nearly all actives have a fitted effect of over 35% in size
Chain of D(2) dopamine receptor (Homo sapiens) (P14416 whole entry, looked up): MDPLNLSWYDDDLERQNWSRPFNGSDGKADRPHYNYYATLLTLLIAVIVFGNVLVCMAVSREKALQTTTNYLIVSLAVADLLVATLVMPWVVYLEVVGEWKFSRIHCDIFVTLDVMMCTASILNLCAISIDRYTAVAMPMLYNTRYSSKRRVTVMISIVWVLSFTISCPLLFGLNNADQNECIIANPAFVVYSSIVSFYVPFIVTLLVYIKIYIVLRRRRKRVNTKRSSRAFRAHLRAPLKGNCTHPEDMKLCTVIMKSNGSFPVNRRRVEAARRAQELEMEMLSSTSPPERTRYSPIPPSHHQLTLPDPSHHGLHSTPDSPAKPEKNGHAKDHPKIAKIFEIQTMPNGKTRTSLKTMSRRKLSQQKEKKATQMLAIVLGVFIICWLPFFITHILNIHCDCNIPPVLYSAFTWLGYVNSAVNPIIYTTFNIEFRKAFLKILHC
Method in brief: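 cAMP accumulation in DRD2-HEK293 cells measured by HTRF after 1 h detection; compounds added 10 min before NKH477 (200nM […]) forskolin-analogue stimulation, 30 min at room temperature, with Ro20-1724 present at 0.1 mM final.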

[20] = biological target: D(2) dopamine receptor (Homo sapiens) (UniProt P14416); assay: Dopamine D2 receptor (DRD2) small molecule antagonists, cell-based qHTS assay (AID 1963595; active means well fitted inhibition curve with a large enough effect in the signal ratio in the repeat runs, with a control signal flat; the % refers to the signal ratio)
Method in brief: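 HEK293 cells stably expressing DRD2, preincubated with 0.1 mM Ro20-1724 and compounds 10 min, were stimulated with 200 nM NKH477 plus 12 nM quinpirole for 30 min at room temperature; cAMP measured by HTRF (665/620 nm).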

Measured: Potency

O=P(O)(OCc1ccccc1)OCc1ccccc1
inactive: all assays above

O=C1CC[C@H](C(=O)N2CCCCC2)N1
inactive: all assays above

O=C1CCCc2ccccc21
inactive: all assays above

Clc1ccc2c(c1)Nc1ccccc1S2
inactive: all assays above

O=c1[nH]c(=O)c2cn[nH]c2[nH]1
inactive: all assays above

O=[N+]([O-])c1ccc(CCO)cc1
not listed: [19]
inactive: all other assays above

CC(C)[C@@H]1CC[C@@H](C)CC1=O
inactive: all assays above
